Screens deposited in PubChem by National Center for Advancing Translational Sciences (NCATS).
Shown are actives, neighbours in structure and some others; about 13% of the full set was active somewhere.
HCMV antiviral – qHTS Assay for inhibitors of the human cytomegalovirus (HCMV); HFF cells, HCMV-luciferase reporter, 72 h; hits give low values; activity change, negative = inhibition, % at 57.5 µM; 410,000 tested, 4.5% active; in the data active means activity change below about -60%; inconclusive means no clear call, values can overlap the other calls; inactive means above about -39%
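After 16 h attachment at 37C, HFF cells received test compound and HCMV-luciferase (1 PFU/cell); reporter luminescence read 72 h later, data normalized against buffer-only and known inhibitor Salinomycin.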
Pf growth 96h – Primary qHTS for delayed death inhibitors of the malarial parasite plastid, 96 hour incubation; P. falciparum luciferase reporter growth, 96 h; 320,000 tested, 6.9% active; AID 504834, 2011; Potency, µM (top dose mostly 28.7 µM), for inactives: at the highest dose activity change, negative = inhibition, usual class: inhibitors; further: potency means the concentration at half of the fitted maximal effect
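P. falciparum expressing integrated firefly luciferase grown in erythrocytes (2% hematocrit, 0.05% parasitemia final) with compounds for 96 hours at 37 C, 5% CO2. Growth inhibition read as loss of luminescence after adding luciferase detection reagent.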
HCV inhibitor – qHTS Assay for Inhibitors of Hepatitis C Virus (HCV) | Huh7.5.1 HCVcc-Cre infection, luciferase reporter, 44 h | Potency, µM (top dose mostly 41.8 µM), without a hit: at the top dose activity change, negative = inhibition, usual class: inhibitors | 340,000 tested, 3.4% active; further: potency means the concentration at half of the fitted maximal effect
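Seed cells (1,000/well) for 4 h; treat with compound and infect with HCVcc-Cre, moi about 0.5. Incubate 44 h, then detect luciferase activity.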
Pf growth 48h – Primary qHTS for delayed death inhibitors of the malarial parasite plastid, 48 hour incubation. P. falciparum luciferase growth in erythrocytes, 48 h. Potency, µM (series often up to 28.7 µM), for the others: top-dose activity change, negative = inhibition, most hits filed as inhibitors. 310,000 tested, 5.9% active. AID 504832, 2011; further: potency means the concentration at half of the fitted maximal effect
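Here the parasites carry a stable luciferase gene and grow inside erythrocytes in Albumax-based RPMI medium with compound for one erythrocytic cycle. Activity is scored as loss of luminescent signal.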
The depositor's hits bear a star; ? = inconclusive; / = no result shown; + = active, no number. Unless noted, the call rests on the fitted dose curve; in most records, active means well fitted inhibition curve with a large enough effect; inconclusive means small, poorly fitted or top-dose-only effect, or another doubt; inactive means no such curve, though single readings can be large or run the other way. On the % scale 0 is the no-effect control and ±100 the full control effect.

SMILES | HCMV antiviral | Pf growth 96h | HCV inhibitor | Pf growth 48h
COc1cccc(C2CC(c3ccc(C)cc3)=NN2C(=O)c2ccccc2F)c1OC (configuration not stated) | 34.5 | 4.15µM* | ? | 5.22µM*
CCCN(CC(=O)Nc1ccccc1C)C(=O)C1CCN(c2ncnc3sc(C)c(C)c23)CC1 | -15.3 | 7.38µM* | ? | ?
Cc1c(NC(=O)Nc2ccc(Cl)c(C(F)(F)F)c2)c(=O)n(-c2ccccc2)n1C | -5.2 | / | / | /
COc1cc(NC(=O)c2nc3cc(C)c(C)cc3n(C)c2=O)cc(OC)c1OC | -3.8 | / | / | /
COc1ccc(N2Cc3ccccc3C2=NC(=O)c2cccc([N+](=O)[O-])c2)cc1 | -28.7 | 22.7% | 0.1% | 164.5%
CCc1nnc(NS(=O)(=O)c2ccc(NC(=S)NC(=O)/C=C/c3ccc(F)cc3)cc2)s1 | 14.8 | 10.4µM* | 24.6% | -2.3%
Cc1ccc(NC(=O)CN(C)C(=O)c2ccc3[nH]c4c(c3c2)CC(C)CC4)cc1 (configuration not stated) | -29.5 | -18.1% | ? | -29.1%
CCOc1cc(C(=O)Nc2cc(C)ccc2C)ccc1OCC(=O)N1CCCCC1 | -70.7* | ? | -17.6% | ?
CC(=O)c1cccc(Nc2nc(-c3sc(N)nc3C)cs2)c1 | 19.7 | 16.5µM* | ? | ?
Cc1cc2c(cc1NC(=O)c1ccccc1Cl)n(C)c(=O)c(=O)n2C | 11.7 | / | / | /
Cc1cc(=O)c2ccccc2n1CC(=O)NCc1ccccc1 | -71.1* | 0.0% | ? | -18.2%
Cc1ccc2nc(N3C(=O)C(O)=C(C(=O)c4ccco4)C3c3ccc(C)o3)sc2c1 (configuration not stated) | -21.3 | 5.22µM* | -4.3% | 58.6%
CN(C)C=Nc1c(C(=O)c2ccccc2)sc2nccc(N(C)C)c12 | -74.8* | 32.0% | ? | 15.3%
C=CCNCCCCOc1ccc(Br)cc1C | -28.7 | 9.28µM* | -26.5% | -20.9%
Nn1c(SCC(=O)Nc2cccc(C(F)(F)F)c2)nncc1=O | 1.3 | -1.4% | 10.7% | ?
O=C1CCC[C@H]2[C@@H](Cc3ccccc3)[C@H](NCc3cccs3)CC[C@]23CCCN13 | 19.6 | / | / | /
N/C(Cc1cccc2ccccc12)=N\OC(=O)c1ccccc1F | 31.7 | ? | 14.9% | ?
CCCS(=O)(=O)c1c(S(=O)(=O)CCC)c2cc(C(C)(C)C)ccn2c1C(=O)c1ccccc1 | -63.5* | / | / | /
COc1ccc(-c2cc(N)n(S(=O)(=O)c3c(F)c(F)c(F)c(F)c3F)n2)cc1OC | -102.3* | ? | ? | ?
COc1ccc(CCNC(=O)CCc2c(C)nc3c(c(C)nn3-c3ccc(C)cc3)c2C)c(OC)c1 | 7.9 | / | / | /
CC(NC(=O)Cn1ccc2cc(S(=O)(=O)N3CCCCCC3)ccc21)c1ccccc1 (configuration not stated) | -26.2 | / | / | /
CCCOc1ccc(Cl)cc1/C=C1/C(=O)ON=C1C | 8.0 | 0.1% | -0.4% | -12.4%
O=C(CSc1nnc(Cc2ccccc2)o1)c1ccccc1 | -16.3 | ? | -9.2% | 26.0%
CNc1nc(NCc2ccc(C)cc2C)c2sccc2n1 | -31.2 | / | / | /
N#CC1=C(N)C(C#N)(C#N)C(c2cccnc2)C2CN(C(=O)OCc3ccccc3)CC=C12 (configuration not stated) | -7.9 | 9.28µM* | -29.3% | ?
SMILES | HCMV antiviral | Pf growth 96h | HCV inhibitor | Pf growth 48h
Cc1ccc(NC(=O)CCN2C(=O)c3ccccc3C2=O)cc1 | 1.2 | 11.7µM* | 19.9% | 3.2%
O=C(Cc1ccccc1)NC1CC(=O)N(c2ccccc2)C1 (configuration not stated) | -12.8 | / | / | /
COc1ccc(NC(=O)c2cc(S(=O)(=O)N3CCCC3)oc2C)cc1 | -64.9* | 13.5% | -14.3% | -13.9%
CC1CCCC(NC(=O)NC(=O)COC(=O)c2ccc(O)cc2O)C1C (configuration not stated) | -19.8 | ? | -2.3% | 7.38µM*
COc1cc(Cl)c(C)cc1NC(=O)CCCN1C(=O)C(c2ccccc2)Oc2cccnc21 (configuration not stated) | 23.6 | / | / | /
COc1cc(OC)cc(C(=O)Nc2cc3c(cc2N2CCCC2)n(C)c(=O)c(=O)n3C)c1 | 57.3 | / | / | /
O=C(c1ccc(Cl)c(Cl)c1)c1cc(-c2ccccn2)c(N2CCOCC2)s1 | -74.9* | ? | 1.3% | -4.4%
Cc1ccc(Nc2nccc(N(C)c3ccc4c(C)n(C)nc4c3)n2)cc1S(N)(=O)=O | -83.8* | / | / | /
COc1cccc(CNC(=O)c2cc3c(=O)oc4ccc(C)cc4c3s2)c1 | -5.1 | / | / | /
CCc1nn(CC(=O)NCc2cccc(OC)c2)c(=O)c2cc3cc(F)ccc3n12 | 8.2 | / | / | /
CCCN(CC(=O)Nc1ccccc1C)C(=O)Cc1c(C)nc2ccccc2c1C | -32.4 | ? | -3.3% | 10.4µM*
CCOC(=O)c1noc2ncnc(Nc3cccc(C(F)(F)F)c3)c12 | -9.6 | / | / | /
Cc1ccccc1Cn1c(=N)n(CC(O)c2ccco2)c2ccccc21 (configuration not stated) | -5.7 | ? | ? | 9.28µM*
Cc1c(N=Cc2c(O)n(C)c(=O)c3ccccc23)c(=O)n(-c2ccccc2)n1C | / | 78.3% | 15.1% | 20.7%
O=C(CCCCCBr)N1CCC(CC2CC(c3ccc(Cl)cc3)=NO2)(C(=O)NCC2CCCCC2)CC1 (configuration not stated) | -1.8 | 3.29µM* | 2.0% | ?
O=C(c1ccc2c(c1)OCO2)C1CCCN(C2CCN(CCc3ccccc3)CC2)C1 (configuration not stated) | -13.7 | 3.1% | 3.55µM* | 2.62µM*
COc1ccc(CNC(=O)c2ccc3c(c2)N(Cc2ccccc2F)C(=O)c2ccccc2S3=O)cc1 (configuration not stated) | 21.0 | / | / | /
CC(C)CNc1ncnc2c1ncn2[C@H]1CN(Cc2ccc3c(c2)OCO3)C[C@@H](CO)O1 | -66.2* | / | / | /
COc1ccc(CCNC(=O)C(CC(C)C)N2Cc3ccccc3C2=O)c(OC)c1OC (configuration not stated) | -25.0 | / | / | /
N/C(=N\OC(=O)CC1CCCCC1)c1ccccn1 | -60.5* | 106.6% | 6.1% | 102.2%
COC(=O)c1c(Oc2ccc(C(C)=O)cc2)nnc(-c2ccccc2)c1-c1ccccc1 | -13.9 | / | / | /
Nc1nc2c(-c3ccc([N+](=O)[O-])cc3)nnn2c2ccccc12 | -15.8 | / | / | /
COc1ccc(CCNC(=O)CCCCC(=O)NCCc2ccc(OC)cc2)cc1 | -16.9 | 19.6% | 8.4% | -19.0%
COc1ccc(C2c3c(ncn(CCCO)c3=N)Oc3ccc4ccccc4c32)cc1 (configuration not stated) | 103.9 | ? | -29.5% | 11.7µM*
COc1ccc(OCC(O)CN2CCCCCC2)cc1 (configuration not stated) | 15.1 | ? | -1.7% | -7.8%
SMILES | HCMV antiviral | Pf growth 96h | HCV inhibitor | Pf growth 48h
O=C(NCc1cccc(Cl)c1)C1CCCN(c2ncnc3onc(-c4ccc(F)cc4)c23)C1 (configuration not stated) | 9.2 | / | / | /
COc1cccc(-n2nc(C(=O)Nc3ccc4c(c3)OCO4)c3ccccc3c2=O)c1 | / | ? | 1.9% | ?
CCCCOc1ccc(/C=C/C(=O)Nc2ccc([N+](=O)[O-])cc2C)cc1 | -11.8 | ? | ? | -21.5%
COc1ccc(OC)c(NC(=O)C(CC(C)C)NC(=O)C2CCCCC2)c1 (configuration not stated) | 16.5 | ? | -4.1% | ?
CCOC(=O)N1CC=C2C(C#N)=C(N)C(C#N)(C#N)[C@H](c3ccc(OCC)c(OCC)c3)[C@H]2C1 | 19.2 | 7.7% | ? | 5.22µM*
CC(C)CCNC(=O)NC(=O)COC(=O)c1cc(S(=O)(=O)N2CCOCC2)ccc1N1CCCCC1 | -13.7 | / | ? | 9.28µM*
